Measured values taken from PubChem BioAssay AID1159580 (chemical genetic matrix, 2015).
Among all 5,500 compounds or so, about 2,000 (36%) were called active. Roughly 18% stayed inconclusive and do not appear here. Rule as the data show it: active = normalized growth mostly below about 0.91 (no sharp cut-off); inconclusive = no clear call, values can overlap the other calls; inactive = mostly above about 0.92. This is one part of the list.

Assay: chemical genetic growth profiling, strain panel (AID 1159580);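 also: tested at 20 µM; growth read once vehicle control cultures reached saturation at 30 °C; 1 = growth at the plate median or of vehicle wells; lower values mean less growth of the strain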
Settings: growth OD

Measured: normalized growth

Cc1cc(OC(=O)c2c(C)cc(OC(=O)c3c(C)cc(O)cc3O)cc2O)cc(O)c1C(=O)O
inactive: S. cerevisiae deletion strains, locus YAL013W, strain DEP1, stronger effect = lower value 1.02 | S. cerevisiae deletion strains, locus YBR021W, strain FUR4, stronger effect = lower value 0.985 | S. cerevisiae deletion strains, locus YBR229C, strain ROT2, stronger effect = lower value 1.03 | S. cerevisiae deletion strains, locus YCL029C, strain bik1, stronger effect = lower value 0.973 | S. cerevisiae deletion strains, locus YDL035C, strain GPR1, stronger effect = lower value 0.997 | S. cerevisiae deletion strains, locus YDL074C, strain BRE1, stronger effect = lower value 1.01 | S. cerevisiae deletion strains, locus YDL101C, strain DUN1, stronger effect = lower value 1.02 | S. cerevisiae deletion strains, locus YDL134C, strain PPH21, stronger effect = lower value 1.03 | S. cerevisiae deletion strains, locus YDL185W, strain tfp1, stronger effect = lower value 0.99 | S. cerevisiae deletion strains, locus YDL192W, strain arf1, stronger effect = lower value 0.979 | S. cerevisiae deletion strains, locus YDR101C, strain arx1, stronger effect = lower value 0.971 | S. cerevisiae deletion strains, locus YDR150W, strain NUM1, stronger effect = lower value 1.03 | S. cerevisiae deletion strains, locus YDR162C, strain NBP2, stronger effect = lower value 0.998 | S. cerevisiae deletion strains, locus YDR318W, strain mcm21, stronger effect = lower value 0.967 | S. cerevisiae deletion strains, locus YDR388W, stronger effect = lower value 0.992 | S. cerevisiae deletion strains, locus YDR502C, strain sam2, stronger effect = lower value 0.991 | S. cerevisiae deletion strains, locus YER110C, stronger effect = lower value 0.986 | S. cerevisiae deletion strains, locus YER155C, strain BEM2, stronger effect = lower value 1.03 | S. cerevisiae deletion strains, locus YER167W, strain BCK2, stronger effect = lower value 1 | S. cerevisiae deletion strains, locus YGL078C, strain dbp3, stronger effect = lower value 1 | S. cerevisiae deletion strains, locus YGL086W, strain mad1, stronger effect = lower value 0.98 | S. cerevisiae deletion strains, locus YGL248W, strain PDE1, stronger effect = lower value 1.04 | S. cerevisiae deletion strains, locus YGR078C, strain PAC10, stronger effect = lower value 1 | S. cerevisiae deletion strains, locus YGR135W, strain pre9, stronger effect = lower value 0.999 | S. cerevisiae deletion strains, locus YGR229C, strain SMI1, stronger effect = lower value 0.953 | S. cerevisiae deletion strains, locus YGR252W, strain gcn5, stronger effect = lower value 0.872 | S. cerevisiae deletion strains, locus YHR030C, strain SLT2, stronger effect = lower value 1.02 | S. cerevisiae deletion strains, locus YHR079C, strain IRE1 (second series), stronger effect = lower value 0.971 | S. cerevisiae deletion strains, locus YHR094C, strain hxt1, stronger effect = lower value 1.01 | S. cerevisiae deletion strains, locus YHR129C, strain ARP1, stronger effect = lower value 1.02 | S. cerevisiae deletion strains, locus YHR200W, strain rpn10, stronger effect = lower value 0.994 | S. cerevisiae deletion strains, locus YIL066C, strain RNR3, stronger effect = lower value 1.01 | S. cerevisiae deletion strains, locus YIL073C, strain SPO22, stronger effect = lower value 0.956 | S. cerevisiae deletion strains, locus YIL125W, strain kgd1, stronger effect = lower value 1.02 | S. cerevisiae deletion strains, locus YIR030C, strain dcg1, stronger effect = lower value 0.998 | S. cerevisiae deletion strains, locus YJL095W, strain BCK1, stronger effect = lower value 0.986 | S. cerevisiae deletion strains, locus YJL134W, strain LCB3, stronger effect = lower value 1.02 | S. cerevisiae deletion strains, locus YJL168C, strain set2, stronger effect = lower value 0.999 | S. cerevisiae deletion strains, locus YJL187C, strain SWE1 (second series), stronger effect = lower value 1.01 | S. cerevisiae deletion strains, locus YJR043C, strain POL32, stronger effect = lower value 0.981 | S. cerevisiae deletion strains, locus YJR075W, strain HOC1, stronger effect = lower value 0.979 | S. cerevisiae deletion strains, locus YKL068W, stronger effect = lower value 1 | S. cerevisiae deletion strains, locus YKL085W, strain MDH1 (second series), stronger effect = lower value 0.975 | S. cerevisiae deletion strains, locus YKL085W, strain MDH1, stronger effect = lower value 0.975 | S. cerevisiae deletion strains, locus YKL190W, strain CNB1, stronger effect = lower value 1.02 | S. cerevisiae deletion strains, locus YKR001C, strain vps1, stronger effect = lower value 0.967 | S. cerevisiae deletion strains, locus YLR039C, strain RIC1, stronger effect = lower value 0.997 | S. cerevisiae deletion strains, locus YLR058C, strain SHM2, stronger effect = lower value 1.02 | S. cerevisiae deletion strains, locus YLR102C, strain apc9, stronger effect = lower value 1.01 | S. cerevisiae deletion strains, locus YLR262C, strain YPT6, stronger effect = lower value 1 | S. cerevisiae deletion strains, locus YLR268W, strain sec22, stronger effect = lower value 0.982 | S. cerevisiae deletion strains, locus YLR330W, strain CHS5, stronger effect = lower value 1.01 | S. cerevisiae deletion strains, locus YLR342W, strain FKS1 (second series), stronger effect = lower value 0.937 | S. cerevisiae deletion strains, locus YLR371W, strain rom2, stronger effect = lower value 0.999 | S. cerevisiae deletion strains, locus YLR418C, strain cdc73, stronger effect = lower value 0.959 | S. cerevisiae deletion strains, locus YML016C, strain PPZ1, stronger effect = lower value 1.03 | S. cerevisiae deletion strains, locus YML032C, strain rad52, stronger effect = lower value 0.965 | S. cerevisiae deletion strains, locus YML124C, strain tub3, stronger effect = lower value 1.01 | S. cerevisiae deletion strains, locus YMR078C, strain ctf18, stronger effect = lower value 1 | S. cerevisiae deletion strains, locus YMR223W, strain ubp8, stronger effect = lower value 0.967 | S. cerevisiae deletion strains, locus YMR263W, strain SAP30, stronger effect = lower value 1.02 | S. cerevisiae deletion strains, locus YMR307W, strain GAS1, stronger effect = lower value 0.862 | S. cerevisiae deletion strains, locus YNL067W, strain RPL9B, stronger effect = lower value 1.01 | S. cerevisiae deletion strains, locus YNL128W, strain TEP1, stronger effect = lower value 1.04 | S. cerevisiae deletion strains, locus YNL153C, strain GIM3, stronger effect = lower value 1.02 | S. cerevisiae deletion strains, locus YNL233W, strain BNI4, stronger effect = lower value 0.995 | S. cerevisiae deletion strains, locus YNL250W, strain rad50, stronger effect = lower value 0.997 | S. cerevisiae deletion strains, locus YNL271C, strain bni1, stronger effect = lower value 0.985 | S. cerevisiae deletion strains, locus YNL298W, strain CLA4, stronger effect = lower value 0.981 | S. cerevisiae deletion strains, locus YNL307C, strain MCK1, stronger effect = lower value 0.966 | S. cerevisiae deletion strains, locus YNL322C, strain KRE1, stronger effect = lower value 1.03 | S. cerevisiae deletion strains, locus YNR052C, strain pop2, stronger effect = lower value 0.972 | S. cerevisiae deletion strains, locus YOL006C, strain TOP1, stronger effect = lower value 0.993 | S. cerevisiae deletion strains, locus YOL012C, strain htz1 0.878 | S. cerevisiae deletion strains, locus YOL147C, strain pex11, stronger effect = lower value 0.999 | S. cerevisiae deletion strains, locus YOR061W, strain CKA2, stronger effect = lower value 1.02 | S. cerevisiae deletion strains, locus YOR069W, strain VPS5, stronger effect = lower value 1.01 | S. cerevisiae deletion strains, locus YOR136W, strain idh2, stronger effect = lower value 0.982 | S. cerevisiae deletion strains, locus YOR144C, strain elg1, stronger effect = lower value 1.01 | S. cerevisiae deletion strains, locus YOR184W, strain ser1, stronger effect = lower value 0.95 | S. cerevisiae deletion strains, locus YOR316C, strain cot1, stronger effect = lower value 0.996 | S. cerevisiae deletion strains, locus YPL055C, strain LGE1, stronger effect = lower value 1.03 | S. cerevisiae deletion strains, locus YPL241C, strain CIN2, stronger effect = lower value 1.02 | S. cerevisiae deletion strains, locus YPR119W, strain clb2, stronger effect = lower value 1 | S. cerevisiae deletion strains, locus YPR141C, strain kar3, stronger effect = lower value 1.01 | S. cerevisiae deletion strains, locus YPR163C, strain tif3, stronger effect = lower value 1 | S. cerevisiae deletion strains, locus YPR167C, strain met16, stronger effect = lower value 1.01 | S. cerevisiae deletion strains, strain wtn01, stronger effect = lower value 0.994 | S. cerevisiae strains, strain wild type, stronger effect = lower value 1
active: S. cerevisiae deletion strains, locus YKL009W, strain mrt4, stronger effect = lower value 0.76
